Here are results for 7 molecules from PubChem BioAssay (NCI).

About 83,000 compounds went through this panel and 20% of them were active in at least one assay; those are over-represented in the sample as a whole.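 Compound tested at a single concentration for 48 hours in 96-well plates; a percent growth value below 10 was scored as active.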 Values without a mark were called inactive. Active and inactive are the calls of the source.

Some test systems named below: NCI-H23 lung; NCI-H226 lung; NCI-H322M lung; HOP-62 NSCLC; NCI-H460 lung; HOP-92 NSCLC; NCI-H522 lung; A549/ATCC NSCLC; 786-0 renal; COLO 205 colon; DU-145 prostate; K-562 leukemia; MALME-3M melanoma; MDA-MB-231 breast; RXF 393 renal; SF-268 CNS; SF-295 CNS; SF-539 CNS; UACC-257 melanoma; M14 melanoma.
Common to all, as to experiment: NCI-60 one-dose screen, 48 h (100 = growth as untreated, 0 = no growth, -100 = all killed)
What all share (settings): 10 µM unless noted

Regarding `O=C(Cn1nnc([N+](=O)[O-])n1)c1ccccc1`, the growth was 96.5% in the test on NCI-H23 lung; 112% in the test on NCI-H226 lung; 101% with NCI-H322M lung; 94.8% in the test on HOP-62 NSCLC; 93.2% in the test on NCI-H460 lung; 63.6% in the test on HOP-92 NSCLC. Moreover, the growth in the test with NCI-H522 lung is 86.9%; with A549/ATCC NSCLC, 87%; with 786-0 renal it was 102%; with COLO 205 colon, 100%; in the test on DU-145 prostate, 99.4%; in the test on K-562 leukemia it was 83.3%. Also, the growth in the test with MALME-3M melanoma was 92.7%; in the test with MDA-MB-231 breast it was 71.5%; in the test with RXF 393 renal, 91.8%; in the test with SF-268 CNS, 83.1%; in the test with SF-295 CNS, 58%; in the test with SF-539 CNS, 93.3%. The growth in the test with UACC-257 melanoma is 90.9%; in the test on M14 melanoma, 71.5%.

For the molecule `O=C1c2cc3c(cc2-c2c1c1ccc(Cl)cc1c(=O)n2C[C@H](O)CO)OCO3`, the growth with NCI-H23 lung is -11.4% (active); in the test with NCI-H226 lung, -77.7% (active); with NCI-H322M lung it was -14.3% (active); in the test on HOP-62 NSCLC, -19.8% (active); with NCI-H460 lung, -12.1% (active); with HOP-92 NSCLC, -11% (active). Further, the growth is -12.7% (active) in the test with NCI-H522 lung; -18.6% (active) in the test with A549/ATCC NSCLC; -42.2% (active) with 786-0 renal; -28.1% (active) in the test on COLO 205 colon; 3.78% (active) in the test with DU-145 prostate; 10.4% in the test on K-562 leukemia. Moreover, the growth with MALME-3M melanoma is -26.7% (active); in the test on MDA-MB-231 breast, 19.5%; in the test on RXF 393 renal it was -66.6% (active); in the test with SF-268 CNS, 4.7% (active); with SF-295 CNS, -14.8% (active); in the test with SF-539 CNS, -33.1% (active). Also, the growth is -36% (active) in the test with UACC-257 melanoma and -14.2% (active) in the test on M14 melanoma.

On to `COc1ccc(-c2ccc(-c3ccc(C(=N)N)cn3)s2)cc1`, for which the growth in the test with NCI-H23 lung is 98.8%; in the test with NCI-H226 lung, 84.5%; with NCI-H322M lung, 91.9%; in the test on HOP-62 NSCLC it was 90%; in the test with NCI-H460 lung it was -22.6% (active); in the test on HOP-92 NSCLC it was 80%. In addition, the growth is 82.4% in the test on NCI-H522 lung; 63.6% in the test with A549/ATCC NSCLC; 99.7% with 786-0 renal; 62.4% in the test on COLO 205 colon; 64.2% in the test with DU-145 prostate; 0.33% (active) with K-562 leukemia. Besides, the growth in the test on MALME-3M melanoma was 102%; in the test with MDA-MB-231 breast, 87.7%; with RXF 393 renal it was 97.8%; with SF-268 CNS it was 99%; in the test on SF-295 CNS, 104%; in the test on SF-539 CNS, 94.3%. Moreover, the growth in the test on UACC-257 melanoma was 102%; in the test with M14 melanoma, 101%.

With `O=C1Nc2ccccc2/C1=C/c1cn(C[C@@H](O)Cn2c3ccccc3c(=O)c3ccccc32)c2ccccc12`, the growth with NCI-H23 lung was 84.1%; in the test with NCI-H226 lung, 63.1%; with NCI-H322M lung, 75.9%; in the test with HOP-62 NSCLC, 62.2%; in the test on NCI-H460 lung, 74.3%; with HOP-92 NSCLC it was 52.9%. Moreover, the growth was 55.5% with NCI-H522 lung; 71.6% with A549/ATCC NSCLC; 86.4% with 786-0 renal; 84.1% in the test with COLO 205 colon; 105% in the test with DU-145 prostate; 68.4% in the test with K-562 leukemia. For the same molecule, the growth in the test on MALME-3M melanoma is 81.3%; in the test with MDA-MB-231 breast, 50.2%; in the test with RXF 393 renal it was 76.8%; in the test with SF-268 CNS it was 72.8%; in the test with SF-295 CNS, 81.6%; in the test with SF-539 CNS, 84.7%. Moreover, the growth in the test with UACC-257 melanoma was 100%; in the test with M14 melanoma, 69.7%.

Consider `O=C(CCCCNC(=O)c1cc(=O)c(O)co1)Nc1ccccc1`, for which the growth was 86.2% in the test on NCI-H23 lung; 102% with NCI-H226 lung; 102% with NCI-H322M lung; 118% in the test with HOP-62 NSCLC; 99.5% with NCI-H460 lung; 59.1% in the test with HOP-92 NSCLC. Further, the growth is -5.93% (active) in the test with NCI-H522 lung; 104% in the test on A549/ATCC NSCLC; 101% with 786-0 renal; 67.7% in the test with COLO 205 colon; 104% in the test with DU-145 prostate; 13.3% with K-562 leukemia. The growth is 43% with MALME-3M melanoma; 99% in the test on MDA-MB-231 breast; 55.5% in the test with RXF 393 renal; 91% with SF-268 CNS; 102% in the test on SF-295 CNS; 92.5% with SF-539 CNS. Moreover, the results for the growth in the test on UACC-257 melanoma and with M14 melanoma were 88.7% and 81.5%, respectively.

On to `CC[C@H](C)[C@H](NC(=O)[C@H](CCCNC(=N)N)NC(=O)[C@H](Cc1c[nH]c2ccccc12)NC(=O)[C@@H](NC(=O)[C@H](CCCCN)NC(=O)[C@H](CCCCN)NC(=O)[C@@H](NC(=O)[C@@H](NC(=O)[C@@H](NC(=O)[C@H](CCCCN)NC(=O)[C@H](Cc1ccccc1)NC(=O)[C@H](CCCCN)NC(=O)[C@H](CCCCN)NC(=O)[C@H](Cc1ccccc1)NC(=O)[C@@H](NC(=O)[C@@H](N)CCCCN)[C@@H](C)CC)[C@@H](C)O)[C@@H](C)CC)[C@@H](C)CC)C(C)C)C(=O)N[C@@H](Cc1ccccc1)C(=O)NCC(=O)N[C@@H](CCCNC(=N)N)C(=O)N[C@@H](Cc1ccccc1)C(N)=O`, for which the growth in the test on NCI-H23 lung was -37.9% (active); in the test with NCI-H226 lung, 1.83% (active); in the test on NCI-H322M lung it was -50.5% (active); in the test on HOP-62 NSCLC it was -41.7% (active); in the test with NCI-H460 lung it was -5.53% (active); in the test with HOP-92 NSCLC, -20.3% (active). The growth is 14.1% in the test on NCI-H522 lung; -40.6% (active) in the test with A549/ATCC NSCLC; -31.3% (active) in the test with 786-0 renal; -55.3% (active) with COLO 205 colon; -64.4% (active) with DU-145 prostate; 4.14% (active) with K-562 leukemia. In addition, the growth with MALME-3M melanoma is -64.4% (active); in the test with MDA-MB-231 breast, -70.6% (active); in the test on RXF 393 renal it was -2.96% (active); with SF-268 CNS it was -23.2% (active); with SF-295 CNS, -34.1% (active); in the test with SF-539 CNS it was -69.8% (active). Further, the growth in the test with UACC-257 melanoma is 47.3%; in the test with M14 melanoma, -18.4% (active).

Turning to `COc1cc(-c2nc3occn3c2-c2ccnc(NCCCNS(=O)(=O)c3ccccc3)n2)ccc1F`, the growth in the test on NCI-H23 lung was 45.6%; with NCI-H226 lung it was 18.4%; in the test on NCI-H322M lung, 78.3%; in the test on HOP-62 NSCLC it was 73.9%; in the test with NCI-H460 lung, 47.8%; in the test with HOP-92 NSCLC, 63.4%. For the same molecule, the growth with NCI-H522 lung is 26.6%; with A549/ATCC NSCLC, 38%; in the test on 786-0 renal it was 63.8%; with COLO 205 colon, 28.8%; in the test with DU-145 prostate, 52.5%; in the test with K-562 leukemia, 26.5%. Besides, the growth was 18.4% in the test with MALME-3M melanoma; 45.1% in the test with MDA-MB-231 breast; 48.6% in the test on RXF 393 renal; 52.8% in the test with SF-268 CNS; 46% in the test on SF-295 CNS; 78.8% in the test with SF-539 CNS. Further, the growth was 41.4% in the test on UACC-257 melanoma and 17.2% with M14 melanoma.
